The text below walks through data of PubChem BioAssay.

The structures appear in SMILES notation. Records with an inconclusive call do not appear. Calls of active or inactive are those of the source.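 The calls were made as follows, unless noted: active = viability loss from added drug above about 55%, and viability with drug at most 40%, in both replicates (limit read from the data, passing the limit was not always enough); inconclusive = both conditions met in only one replicate; inactive = neither replicate meets both conditions.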

Assay [1] in a line: reducers of endogenous Her2 protein level, primary screen, SKBR3 breast tumor cells, AlphaScreen, ATP viability (AID 461;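 active = Her2 level under about 52% in both replicate screens, with viability over 70% of control, limit read from the data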;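 as to Her2 level: lower value means less Her2 protein in the cells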;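 as to viability: percent of carrier control wells set as 100% viability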). The settings on record: 18-24 h, measured here: SKBR3 viability, ATP luminescence, at 10 µM. (In general: Bead proximity is the source of the signal in Alpha formats.)
Assay [2] addresses Receptor tyrosine-protein kinase erbB-2 (Homo sapiens) (UniProt P04626). The description is as above. Conditions: 18-24 h, at 10 µM, stronger effect = lower value.
A short description of assay [3]: SK-BR-3 cell growth inhibitors, pilot screen, 24 h, human (AID 572;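 active = viability at or below 10% of carrier control in both of two separate runs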;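 also: compound exposure lasted between 18 and 24 h rather than exactly 24 h; 100% = carrier-treated control wells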). The settings on record: SK-BR-3 viability, CellTiter-Glo luminescence, at 10 µM, stronger effect = lower value. Background: ATP-based viability assays read luminescence as a measure of living cells.
Assay [4] in a line: HUVEC growth inhibition – cell-based, human, primary screen (AID 575;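 active = viability at or below 30% in both replicate assays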;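 also: 100% = median of untreated cell wells with 0.1% DMSO on each plate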). Conditions: HUVEC proliferation, CellTiter-Glo luminescence, 72 h; at 10 µM; stronger effect = lower value.
A short description of assay [5]: growth inhibitors of H69AR lung tumor, primary screen, human, duplicate replicates (AID 580;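 active = viability at or under a set limit in both replicates, limit being median viability minus 3 SD, cut at about 48% in these data, passing the limit was not always enough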;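 also: 100% = mean luminescence of untreated wells and 0% = no signal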). Conditions: H69AR lung tumor cells viability, ATP luminescence, 72 h; at 10 µM; stronger effect = lower value.
Assay [6] is described as follows: reversal of MRP1-mediated doxorubicin resistance, pilot screen, H69AR cells, doxorubicin co-treatment (AID 601). The settings on record: CellTiter-Glo, 72 h, at 10 µM; for differential viability (reversal): stronger effect = higher value.
A short description of assay [7]: 384-well plate pilot, post-Golgi transport modulator project, inhibition of yeast transport mutant growth (AID 636; in the data active = inhibition above about 31%). Conditions: absorbance 615 nm, about 18 h, stronger effect = higher value.
A short description of assay [8]: growth suppression of yeast trafficking mutant, preliminary HTS, modulators of trafficking downstream of Golgi apparatus project, 1536-format plate, OD 615 nm (AID 637; in the data active = inhibition above about 30%). The settings on record: yeast transport mutant growth, absorbance 615 nm, 18 h; stronger effect = higher value.
Assay [9] can be described thus: OD615 S. cerevisiae growth inhibition, permissive medium, pilot counter-assay, permissive growth control for S. cerevisiae lifespan shortening project (AID 705;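 active = growth inhibition above 25% in both replicates, a cutoff set 3 SD above the mean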). Conditions: OD615, 24 h, at 10 µM, stronger effect = higher value.
The nature of assay [10]: Restrictive medium S. cerevisiae growth inhibition, OD615, pilot screen of yeast lifespan reduction project, restrictive growth control (AID 706;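 active = growth inhibition above a set limit, 3 SD over mean compound inhibition, in both replicates, cut at about 43% in these data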;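 also: modified DeaD lifespan yeast strain shifted to restrictive glucose medium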). Conditions: OD615, 48 h, at 10 µM, stronger effect = higher value.
Assay [11] in a line: viability gain of MRP-1-high H69AR cells under doxorubicin, pilot screen, MRP-1 activator project, CellTiter-Glo, duplicate (AID 807;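 active = viability increase at or above a cutoff of the median across tested compounds plus 3 SD, cut at about 8.5% in these data, passing the limit was not always enough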;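 also: compound pretreatment 18-22 h then 72 h combined with doxorubicin; 0% = doxorubicin alone and 100% = vehicle without doxorubicin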). The settings on record: H69AR viability with doxorubicin, CellTiter-Glo luminescence; at 10 µM; stronger effect = higher value.
Assay [12] in a line: growth suppression of beta-catenin knockout HCT116, pilot screen, human colon tumor cells (AID 823;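 active = cell viability at or below a set limit in both duplicate runs, the limit being the all-compound median minus 4 SD, cut at about 23% in these data, passing the limit was not always enough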;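 also: 0% = wells killed by 20 µM Hyamine and 100% = untreated DMSO cell wells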). Conditions: CellTiter-Glo, 60 h, at 10 µM, stronger effect = lower value.
The nature of assay [13]: growth suppression of PTEN-deleted HCT116, pilot screen, cell-based, HCT116 clonal line, CellTiter-Glo (AID 824;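 active = viability at or below 27.92% in each of two runs, the all-compound median minus 4 SD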;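 also: 0% = 20 µM Hyamine control and 100% = vehicle cell control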). Conditions: 60 h, at 10 µM, stronger effect = lower value.
Assay [14] can be described thus: inhibitors of the yeast RAM network, pilot screen, dse1pr::URA3 reporter, 5-FOA selection (AID 869;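 active = inhibition over a set limit, the all-compound mean plus 3 SD, in both replicate runs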;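 also: 0% = DMSO wells with no growth and 100% = 10 µM 1-NA-PP1 with full growth; RAM network block rescues cells from 5-FOA so hits raise OD615 growth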). Conditions: S. cerevisiae dse1pr::URA3 5-FOA growth, OD615, 2 d; at 10 µM; stronger effect = higher value; strain carries analog-sensitive mutant Cbk1 kinase.
The nature of assay [15]: RAM signaling pathway blockade in yeast – S. cerevisiae, Pdr1DBD-CYC8 efflux-inhibited sensitized strain, primary screen (AID 1298;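 active = RAM network inhibition above 8.4% in each of two replicates, 3 SD over the compound average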;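 also: 0% = DMSO untreated cells without growth and 100% = 10 µM 1-NA-PP1 full growth; higher means more yeast growth rescued from 5-FOA killing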). Conditions: S. cerevisiae cbk1-as DSE1-URA3 strain, 5-FOA growth OD615, 2 d; at 50 µM; stronger effect = higher value.
Setting [16] is: H69AR cells + 2 uM doxorubicin, measured here: viability with 2 uM doxorubicin, stronger effect = lower value.
The mark [17] stands for this setting: H69AR cells, compound alone cytotoxicity.

Receptor tyrosine-protein kinase erbB-2 (Homo sapiens), sequence (P04626 whole entry, looked up): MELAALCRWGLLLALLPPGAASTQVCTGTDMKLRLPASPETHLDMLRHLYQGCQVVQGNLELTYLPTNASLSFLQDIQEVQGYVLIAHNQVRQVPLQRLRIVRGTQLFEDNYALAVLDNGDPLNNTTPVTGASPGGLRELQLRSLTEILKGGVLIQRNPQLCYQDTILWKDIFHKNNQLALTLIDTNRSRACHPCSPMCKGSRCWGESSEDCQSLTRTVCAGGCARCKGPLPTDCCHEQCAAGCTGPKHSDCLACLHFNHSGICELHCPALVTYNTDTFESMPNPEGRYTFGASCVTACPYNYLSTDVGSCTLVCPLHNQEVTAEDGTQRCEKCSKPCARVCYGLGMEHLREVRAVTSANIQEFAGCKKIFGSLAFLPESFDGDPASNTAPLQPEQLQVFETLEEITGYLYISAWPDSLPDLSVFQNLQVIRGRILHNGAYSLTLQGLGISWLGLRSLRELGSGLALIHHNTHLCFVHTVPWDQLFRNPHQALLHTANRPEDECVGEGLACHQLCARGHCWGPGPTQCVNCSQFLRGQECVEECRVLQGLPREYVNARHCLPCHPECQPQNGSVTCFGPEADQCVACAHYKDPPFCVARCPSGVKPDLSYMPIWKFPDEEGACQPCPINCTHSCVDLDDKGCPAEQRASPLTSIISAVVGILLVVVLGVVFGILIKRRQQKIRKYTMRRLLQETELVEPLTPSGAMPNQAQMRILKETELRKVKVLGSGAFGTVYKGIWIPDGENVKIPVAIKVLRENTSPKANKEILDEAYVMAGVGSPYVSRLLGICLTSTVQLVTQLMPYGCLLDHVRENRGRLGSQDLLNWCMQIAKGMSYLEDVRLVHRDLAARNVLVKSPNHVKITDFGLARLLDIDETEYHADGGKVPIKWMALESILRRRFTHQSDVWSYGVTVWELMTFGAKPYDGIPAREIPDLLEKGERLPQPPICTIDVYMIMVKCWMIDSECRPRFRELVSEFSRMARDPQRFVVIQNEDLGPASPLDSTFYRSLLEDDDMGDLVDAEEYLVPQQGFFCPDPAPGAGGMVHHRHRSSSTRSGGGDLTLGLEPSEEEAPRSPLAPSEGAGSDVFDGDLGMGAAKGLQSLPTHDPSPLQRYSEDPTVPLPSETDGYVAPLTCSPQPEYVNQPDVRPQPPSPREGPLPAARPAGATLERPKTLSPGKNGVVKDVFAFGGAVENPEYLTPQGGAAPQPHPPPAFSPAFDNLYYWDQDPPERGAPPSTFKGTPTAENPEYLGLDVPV

On to `O=C(O)CC(NC(=O)c1ccccc1NC(=O)c1ccccc1)C(=O)O` (stereo not drawn), for which the viability (commonly a read-out of living cells in per cent, often relative to untreated cells) is 86.5% in assay [1]; 86.5% (inactive) in assay [3]; 93.5% (inactive) in [4]; 97.2% (inactive) in assay [5]; 90.5% in assay [6] (setting [16]); 97.2% in assay [6] (setting [17]). Moreover, the viability in assay [12] was 108% (inactive); in assay [13], 96.5% (inactive). In [2], the Her2 level was 154% (inactive). In addition, the differential viability (reversal) in assay [6] (H69AR cells + 2 uM doxorubicin) is 6.64% (inactive). The inhibition – broadly, the change of the read-out against control, counted positive when it falls – was 3.97% (inactive) in assay [7], 35.3% (active) in assay [8] and 0.785% (inactive) in assay [14]. In addition, the growth inhibition was -0.82% (inactive) in [9] and -3.04% (inactive) in assay [10]. For the same compound, the viability increase in assay [11] is -0.74% (inactive). Moreover, the RAM network inhibition in assay [15] was 0.47% (inactive).

On to `CN(C)c1oc(-c2ccccc2F)nc1C#N`, for which the viability was 95% in assay [1]; 95% (inactive) in assay [3]; 82.3% (inactive) in assay [4]; 101% (inactive) in [5]; 89.5% in assay [6] (setting [16]); 101% in [6] (setting [17]). Besides, the viability in assay [12] is 112% (inactive); in [13], 106% (inactive). Moreover, the Her2 level in assay [2] is 99.5% (inactive). In addition, the differential viability (reversal) in [6] (H69AR cells + 2 uM doxorubicin) is 11.8% (inactive). Also, the inhibition is -2.8% (inactive) in [7], 6.56% (inactive) in assay [8] and 0.58% (inactive) in assay [14]. In addition, the growth inhibition was -11.3% (inactive) in assay [9] and -2.67% (inactive) in [10]. Besides, in assay [11], the viability increase was -0.62% (inactive). In assay [15], the RAM network inhibition is 3.09% (inactive).

Take `COc1ccc(C2CC(c3cccs3)n3nc(N)nc3N2)cc1` (stereo not drawn): the viability in assay [1] was 113%; in assay [3] it was 113% (inactive); in [4], 89.3% (inactive); in assay [5], 91.4% (inactive); in assay [6] (setting [16]) it was 83.4%; in [6] (setting [17]), 91.4%. Besides, the viability in [12] was 94.2% (inactive); in assay [13], 82.2% (inactive). For the same compound, in assay [2], the Her2 level is 102% (inactive). Further, the differential viability (reversal) in [6] (H69AR cells + 2 uM doxorubicin) was 7.99% (inactive). For the same compound, the figures for the inhibition in assay [7], in assay [8] and in [14] were -2.4% (inactive), -6.39% (inactive) and 0.275% (inactive), respectively. Moreover, the growth inhibition in assay [9] is 2.05% (inactive); in [10] it was 17% (inactive). In addition, the viability increase in assay [11] was -1.71% (inactive). The RAM network inhibition in assay [15] is 8.26% (inactive).

Take `Cc1nn(C(=O)c2ccoc2C)c(N)c1-c1ccccc1`: the viability in assay [1] was 101%; in [3], 101% (inactive); in [4], 85.9% (inactive); in assay [5] it was 92.1% (inactive); in assay [6] (setting [16]), 79.5%; in assay [6] (setting [17]), 92.1%. Moreover, the viability in assay [12] was 78.8% (inactive); in assay [13], 84.3% (inactive). Further, in assay [2], the Her2 level is 88.5% (inactive). Further, the differential viability (reversal) in assay [6] (H69AR cells + 2 uM doxorubicin) was 12.6% (inactive). The inhibition in assay [7] was -6.27% (inactive); in [8] it was -2.33% (inactive); in assay [14], 1.68% (inactive). In addition, the growth inhibition in assay [9] was 13% (inactive); in assay [10], 10.9% (inactive). The viability increase in assay [11] is 2.64% (inactive). Besides, the RAM network inhibition in [15] is 7.07% (inactive).

`CN(C)C(=O)N1CCN(C(=O)c2ccco2)CC1`: the viability in assay [1] was 116%; in assay [3] it was 116% (inactive); in [4], 94.6% (inactive); in [5], 101% (inactive); in assay [6] (setting [16]), 94.6%; in assay [6] (setting [17]) it was 101%. In addition, the viability in assay [12] is 102% (inactive); in assay [13], 99.5% (inactive). Further, the Her2 level in assay [2] is 114% (inactive). For the same compound, the differential viability (reversal) in assay [6] (H69AR cells + 2 uM doxorubicin) was 6.83% (inactive). The inhibition in assay [7] was 2.4% (inactive); in assay [8] it was -3.83% (inactive); in assay [14] it was 2.13% (inactive). Moreover, the growth inhibition is 1.14% (inactive) in [9] and 8.06% (inactive) in assay [10]. The viability increase in [11] was -1.78% (inactive). Moreover, the RAM network inhibition in [15] was 0.72% (inactive).

As to `CC1=C(C(=O)Nc2cccnc2)C(c2ccc(C(C)C)cc2)n2ncnc2N1` (stereo not drawn), the viability in [1] was 89.5%; in assay [3], 89.5% (inactive); in assay [4], 103% (inactive); in [5], 97.8% (inactive); in assay [6] (setting [16]), 71.1%; in assay [6] (setting [17]), 97.8%. Further, the viability was 96.6% (inactive) in assay [12] and 102% (inactive) in [13]. The Her2 level in assay [2] is 105% (inactive). Further, the differential viability (reversal) in assay [6] (H69AR cells + 2 uM doxorubicin) was 26.7% (inactive). Besides, the values for the inhibition in [7], in [8] and in assay [14] were -2.13% (inactive), -2.83% (inactive) and 0.44% (inactive), respectively. Moreover, the growth inhibition in assay [9] was -9.26% (inactive); in assay [10], -12.1% (inactive). The viability increase in assay [11] is -3.03% (inactive). The RAM network inhibition in [15] is 1.4% (inactive).

Turning to `CCCCOC(=O)Cn1c(=O)oc2ccc(C)cc21`, the viability in [1] is 102%; in assay [3], 102% (inactive); in [4], 86% (inactive); in assay [5] it was 93.4% (inactive); in [6] (setting [16]), 87.4%; in [6] (setting [17]), 93.4%. Further, the viability in assay [12] is 89.6% (inactive); in assay [13], 98.1% (inactive). In addition, the Her2 level in assay [2] is 126% (inactive). For the same compound, the differential viability (reversal) in assay [6] (H69AR cells + 2 uM doxorubicin) is 5.94% (inactive). Also, the results for the inhibition in assay [7], in assay [8] and in [14] were -3.2% (inactive), 2.67% (inactive) and -0.58% (inactive), respectively. The values for the growth inhibition in [9] and in assay [10] were -17.9% (inactive) and -25.1% (inactive), respectively. For the same compound, the viability increase in assay [11] is -0.28% (inactive). Besides, the RAM network inhibition in assay [15] was 0.27% (inactive).

As for `Cn1cccc1Cc1nnc(SCC(=O)NCc2ccc(F)cc2)n1-c1ccc(F)cc1`, the viability in [1] was 94.5%; in [3] it was 94.5% (inactive); in assay [4], 80.9% (inactive); in assay [5], 89% (inactive); in assay [6] (setting [16]), 93%; in assay [6] (setting [17]), 89%. Also, the viability was 97.6% (inactive) in [12] and 93.4% (inactive) in [13]. Also, in assay [2], the Her2 level was 108% (inactive). The differential viability (reversal) in assay [6] (H69AR cells + 2 uM doxorubicin) was -4% (inactive). Further, the inhibition is -1.07% (inactive) in [7], 13.3% (inactive) in assay [8] and 2.13% (inactive) in assay [14]. Further, the growth inhibition was -3.33% (inactive) in assay [9] and 8.56% (inactive) in [10]. Besides, the viability increase in assay [11] was -0.43% (inactive). Further, the RAM network inhibition in [15] is 6.3% (inactive).

For `Cc1ccccc1CSc1nnc(C)c(=O)[nH]1`, the viability in assay [1] was 90%; in [3] it was 90% (inactive); in assay [4] it was 104% (inactive); in [5] it was 97.2% (inactive); in [6] (setting [16]) it was 92.5%; in assay [6] (setting [17]), 97.2%. Besides, the viability in assay [12] was 98.8% (inactive); in assay [13] it was 99% (inactive). Also, the Her2 level in assay [2] is 106% (inactive). Besides, in assay [6] (H69AR cells + 2 uM doxorubicin), the differential viability (reversal) is 4.72% (inactive). Moreover, the results for the inhibition in [7], in [8] and in [14] were -3.2% (inactive), -0.17% (inactive) and 0.815% (inactive), respectively. Besides, the growth inhibition in assay [9] is -7.61% (inactive); in assay [10], -2.98% (inactive). Moreover, in assay [11], the viability increase is -1.7% (inactive). For the same compound, in assay [15], the RAM network inhibition is 1.17% (inactive).
